{
  "source": "PubChem BioAssay AID463173",
  "about": "(ICCB-Longwood Screening Facility, Harvard Medical School, 2010)",
  "note": "Among all 52,000 compounds or so, about 4,300 (8.3%) were called active. The entries come from a sample that favours actives as a whole. Unmarked numbers belong to inactive results. Cut-off read from the data, not from the text of the source: active = survival mostly below about 52% (no sharp cut-off); inactive = mostly above about 56%.",
  "data": [
    {"tested_on": "DeltatarO mutant", "assay": "S. aureus survival, RN4220 and DeltatarO strains – OD600, teichoic acid synthesis inhibitors, primary screen (AID 463173)", "conditions": "S. aureus RN4220 wild type/DeltatarO growth, OD600, 18 h, hits give low values, screened at 18.75 µg/mL (by protocol)", "values": [
      {"smiles": "CCOC(=O)c1ccc(CN(Cc2ccc(C)cc2)S(=O)(=O)c2ccc(NC(C)=O)cc2)cc1", "survival": "73%"},
      {"smiles": "Cc1ccccc1N1CCN(S(=O)(=O)c2nnc(NC(=O)c3ccc(Cl)cc3)s2)CC1", "survival": "43% (active)"},
      {"smiles": "CCN(CC)S(=O)(=O)c1ccc2c(c1)c(=O)c(C(=O)NCc1ccccc1Cl)cn2C", "survival": "61%"},
      {"smiles": "COc1ccccc1-c1noc(CSc2nc3ccc(C)cc3[nH]2)n1", "survival": "102%"},
      {"smiles": "COc1cccc(NC(=O)CCSc2nc(-c3ccco3)cc(C(F)(F)F)n2)c1", "survival": "27% (active)"},
      {"smiles": "Cc1ccccc1OC(=O)c1cc(-c2ccc3c(c2)OCCO3)on1", "survival": "-1% (active)"},
      {"smiles": "Cc1cc(OCCCn2c(CCNC(=O)C3CCCCC3)nc3ccccc32)ccc1Cl", "survival": "4% (active)"},
      {"smiles": "COc1ccccc1N1CCN(C(=O)c2nn(C)c3c2CS(=O)(=O)c2ccccc2-3)CC1", "survival": "61%"},
      {"smiles": "CCOC(=O)CSc1nc2sc3c(c2c(=O)n1Cc1ccccc1)CCC(C(C)(C)C)C3", "note": "(stereo unspecified)", "survival": "61%"},
      {"smiles": "Cc1nn(Cc2ccc(Cl)cc2)c(C)c1NC(=O)c1noc2c1CCc1ccccc1-2", "survival": "31% (active)"},
      {"smiles": "CCOC(=O)c1cc2ccccc2[nH]c1=O", "survival": "82%"},
      {"smiles": "CCOc1cc(OCC)cc(C(=O)Nc2cccc(-c3nc4ccccc4[nH]3)c2)c1", "survival": "36% (active)"},
      {"smiles": "CC(=O)Nc1ccccc1-c1nc2ccccc2n(CC(=O)c2ccc(Br)cc2)c1=O", "survival": "76%"},
      {"smiles": "COc1cccc(NC(=O)CSc2cc(C)c3ccccc3n2)c1", "survival": "72%"},
      {"smiles": "CCOC(=O)C1CCN(C(=O)C2CCN(C3=NS(=O)(=O)C(c4ccc(C)cc4)=C3CC)CC2)CC1", "survival": "115%"},
      {"smiles": "CCOc1ccccc1NC(=O)N(Cc1ccc(C)o1)C1CCN(C(C)=O)CC1", "survival": "101%"},
      {"smiles": "Cc1nn(CC(=O)Nc2ccccc2C(F)(F)F)c(=O)c2cccn12", "survival": "93%"},
      {"smiles": "CCc1cccc(NS(=O)(=O)c2ccc3c(c2)n(C)c(=O)c(=O)n3C)c1", "survival": "73%"},
      {"smiles": "Cc1cccc(NC(=O)CSc2nc3c([nH]c4ccccc43)c(=O)n2-c2ccc(F)cc2)c1C", "survival": "49%"},
      {"smiles": "Fc1cccc(NCc2ccccc2-c2nnc(-c3ccccc3Cl)o2)c1", "survival": "110%"},
      {"smiles": "Cc1cccc(C)c1NC(=O)Cn1nc(C)c2sc3ccccc3c2c1=O", "survival": "99%"},
      {"smiles": "COc1ccc(N(C(=O)Cn2nnc3ccccc32)C(C(=O)NCc2ccccc2)c2ccc(F)cc2)cc1", "note": "(stereo unspecified)", "survival": "42% (active)"},
      {"smiles": "O=C(CSc1cn(CC(=O)N2CCCC2)c2ccccc12)Nc1ccccc1C(F)(F)F", "survival": "66%"},
      {"smiles": "N#Cc1ccc(C(=O)N2CCN(c3nc4ccc(F)cc4s3)CC2)cc1", "survival": "72%"},
      {"smiles": "COc1ccc(N2CCN(S(=O)(=O)c3ccc(CC(C)C)cc3)CC2)cc1", "survival": "56% (active)"},
      {"smiles": "O=S(=O)(NCCc1csc2nc(-c3ccccc3)nn12)c1ccc(Cl)s1", "survival": "86%"},
      {"smiles": "COC(=O)c1sc2cccc(F)c2c1S(=O)(=O)Nc1cc(C)c(Cl)cc1OC", "survival": "89%"},
      {"smiles": "CC1CCN(C(C(=O)O)c2ccccc2)CC1", "note": "(stereo unspecified)", "survival": "98%"},
      {"smiles": "COc1ccc(C2=C(C)C(N3CCC(C(=O)NCc4ccc(C)o4)CC3)=NS2(=O)=O)cc1", "survival": "74%"},
      {"smiles": "O=C(Cc1ccc(F)cc1)N1CCC(c2nc3c(nnn3Cc3ccc(F)cc3)c(=O)[nH]2)CC1", "survival": "66%"},
      {"smiles": "COc1cccc(C(=O)Nc2cc(C)on2)c1", "survival": "89%"},
      {"smiles": "COc1ccccc1CNC(=O)CCCn1c(=O)c2ccccc2n(Cc2ccc(C)cc2)c1=O", "survival": "132%"},
      {"smiles": "Cc1ccccc1NC(=O)CSc1nc2nccnc2c(=O)n1CCc1c[nH]c2ccccc12", "survival": "40% (active)"},
      {"smiles": "CCn1ccc2c(OCC(=O)Nc3ccccc3C)cccc2c1=O", "survival": "8% (active)"},
      {"smiles": "Cc1cccc(Cn2cc(S(=O)(=O)c3cccc(C)c3)c(=O)c3cc(F)c(N4CCOCC4)cc32)c1", "survival": "76%"},
      {"smiles": "COc1ccc(S(=O)(=O)Nc2cc3c(cc2NCc2ccccc2)n(C)c(=O)n3C)cc1", "survival": "69%"},
      {"smiles": "CC(CNC(=O)CCn1c(=O)c2cccn2c2ccc(F)cc21)c1ccccc1", "note": "(stereo unspecified)", "survival": "34% (active)"},
      {"smiles": "CC(C)(C)c1ccc(OCC(=O)Nc2c(C(=O)c3ccc(F)cc3)oc3ccccc23)cc1", "survival": "99%"},
      {"smiles": "COc1ccc(OC)c(NC(=O)c2c(NCc3cccs3)sc3c2CCCCC3)c1", "survival": "67%"},
      {"smiles": "COc1cccc(-n2cc(C(=O)Nc3ccccc3C(N)=O)c3ccccc3c2=O)c1", "survival": "67%"},
      {"smiles": "COc1ccccc1Nc1cc(C(=O)NCc2cccs2)c2ccccc2n1", "survival": "73%"},
      {"smiles": "Cc1ccc2c(c1C)NC(C(=O)O)C1CC=CC21", "note": "(stereo unspecified)", "survival": "85%"},
      {"smiles": "Cn1c(=O)c2c(c3ccccc31)OC(=O)CC2c1cccc(F)c1", "note": "(stereo unspecified)", "survival": "59%"},
      {"smiles": "O=C(Cn1cnc2c(cnn2-c2ccccc2)c1=O)c1ccccc1", "survival": "55%"},
      {"smiles": "Cc1nn(C(C)C(=O)Nc2ccc(C(C)C)cc2)c(=O)c2c1sc1ccccc12", "note": "(stereo unspecified)", "survival": "58% (active)"},
      {"smiles": "Cc1ccc(N2CC(c3nnc(Cc4ccc(Cl)cc4)o3)CC2=O)cc1", "note": "(stereo unspecified)", "survival": "48%"},
      {"smiles": "CCc1ccc(-c2cc(C)no2)cc1S(=O)(=O)N1CCN(c2cccc(Cl)c2)CC1", "survival": "89%"},
      {"smiles": "COc1ccccc1CNc1nc(-c2ccco2)nn1S(C)(=O)=O", "survival": "70%"},
      {"smiles": "Cc1sc2ncn(CC(=O)N3CCN(c4ccccc4F)CC3)c(=O)c2c1S(=O)(=O)N1CCC(C)CC1", "survival": "74%"},
      {"smiles": "N#CC1=C(N)OC2=C(C(=O)CCC2)C12C(=O)Nc1ccc(F)cc12", "note": "(stereo unspecified)", "survival": "93%"},
      {"smiles": "CCN(CC)S(=O)(=O)c1nnc(NC(=O)c2ccc(C)cc2)s1", "survival": "63%"},
      {"smiles": "CCOC(=O)c1cc(-c2ccccc2)n(-c2cccc(C(=O)Nc3cccc(F)c3)c2)c1C", "survival": "135%"},
      {"smiles": "COc1ccc(Nc2ncc(C(=O)Nc3cc(Cl)c(OC)cc3OC)c3ccccc23)cc1", "survival": "72%"},
      {"smiles": "O=C(NCc1ccccc1)C(=O)NCC(c1ccc2c(c1)OCO2)N1CCOCC1", "note": "(stereo unspecified)", "survival": "92%"},
      {"smiles": "COC(=O)c1ccc(-n2nnc(-c3nc(-c4ccc5c(c4)OCO5)no3)c2C)cc1", "survival": "82%"},
      {"smiles": "CCOC(=O)Cn1c(=O)sc2ccccc21", "survival": "94%"},
      {"smiles": "CCOC(=O)c1cccc(NC(=O)N2CCOCC2)c1", "survival": "80%"},
      {"smiles": "CCOC(=O)c1cc2c(=O)n3ccccc3nc2n(CC2CCCO2)c1=NC(=O)c1cccc(C)c1", "note": "(stereo unspecified)", "survival": "29% (active)"},
      {"smiles": "CC(C)(C)C(=O)OCc1cc(=O)n2nc(C3CC3)sc2n1", "survival": "80%"},
      {"smiles": "CCOc1ccc(OCC)c(Nc2nc3ccccc3c3nnc(C)n23)c1", "survival": "91%"},
      {"smiles": "COc1cc(Nc2nc(SCc3ccc(Cl)cc3)nc3ccccc23)cc(OC)c1", "survival": "91%"},
      {"smiles": "Cc1ccc(C(=O)/C=C/c2cn(CC(O)CN3CCc4ccccc43)c3ccccc23)cc1", "note": "(stereo unspecified)", "survival": "73%"},
      {"smiles": "COc1cc2ccccc2cc1C(=O)Nc1ccc2oc(-c3ccc(F)cc3Cl)nc2c1", "survival": "59%"},
      {"smiles": "Cc1sc(-n2cccc2)c(C(C)NC(=O)Nc2cccc(C(F)(F)F)c2)c1C", "note": "(stereo unspecified)", "survival": "23% (active)"},
      {"smiles": "Cc1cccc(NC(=O)C(=O)NCC(c2cccnc2)N2CCc3ccccc3C2)c1C", "note": "(stereo unspecified)", "survival": "86%"},
      {"smiles": "O=C(CSc1ccccc1)N1CCc2c([nH]c3ccccc23)C1c1ccc(F)cc1", "note": "(stereo unspecified)", "survival": "76%"},
      {"smiles": "CC1=C(c2ccc(C)cc2)S(=O)(=O)N(Cc2ccc(C(=O)NCc3ccccc3F)cc2)C1=O", "survival": "80%"},
      {"smiles": "CS(=O)(=O)c1ncc(N(Cc2ccco2)Cc2ccco2)c(C(=O)Nc2ccccc2Br)n1", "survival": "53%"},
      {"smiles": "O=C(c1ccc2c(c1)N(Cc1ccc(F)cc1)C(=O)c1ccccc1S2(=O)=O)N1CCCCCC1", "survival": "71%"},
      {"smiles": "O=C(CN1C(=O)C2(SCC(=O)N2c2cccc(Cl)c2)c2ccccc21)NCCc1ccccc1", "note": "(stereo unspecified)", "survival": "104%"},
      {"smiles": "Cc1cccc(C(=O)Oc2c(Sc3ccccc3)c(C)nn2C(C)(C)C)c1", "survival": "57%"},
      {"smiles": "O=C(c1cccn1-c1nnc(N2CCCC2)s1)N1CCN(c2ccc(F)cc2)CC1", "survival": "118%"},
      {"smiles": "CC(C)(C)OC(=O)N1CCC(c2c(C(=O)NC3CCN(Cc4ccccc4)CC3)cnn2-c2cccc(F)c2)CC1", "survival": "92%"},
      {"smiles": "Nc1nn(-c2ccccc2)nc1C(=O)OCc1ccccc1", "survival": "58% (active)"},
      {"smiles": "COc1ccc2c(c1)CCc1c(C(=O)Nc3c(C)nn(Cc4ccc(Cl)cc4)c3C)noc1-2", "survival": "107%"},
      {"smiles": "COc1ccc(-c2nn(-c3ccccc3)cc2C(=O)Nc2ccccc2OC)cc1", "survival": "-2% (active)"},
      {"smiles": "O=C(CCc1nc(-c2ccccc2F)no1)Nc1cccc(C(F)(F)F)c1", "survival": "81%"},
      {"smiles": "COC(=O)c1cc2sc(C)cc2n1Cc1ccccc1", "survival": "95%"},
      {"smiles": "CCOC(=O)c1c(NC(=O)c2cc3ccccc3c(=O)o2)sc2c1CCC(C(C)(C)C)C2", "note": "(stereo unspecified)", "survival": "53%"},
      {"smiles": "Cc1ccccc1OCCSc1nc2ccc(NC(=O)c3ccccc3)cc2s1", "survival": "57%"},
      {"smiles": "COc1ccc(N2CCN(C(=O)Cc3coc4ccc(C)cc34)CC2)cc1", "survival": "105%"},
      {"smiles": "FC(F)(F)c1cc(-c2ccccc2)nc2cc(-c3ccc(Br)cc3)nn12", "survival": "42% (active)"},
      {"smiles": "CCCCC(CC)CNC(=O)CN(C)S(=O)(=O)c1ccc2c(c1)c(=O)n(C)c(=O)n2C", "note": "(stereo unspecified)", "survival": "73%"},
      {"smiles": "COc1ccccc1OCC(=O)N(Cc1cccs1)C1CCS(=O)(=O)C1", "note": "(stereo unspecified)", "survival": "53%"},
      {"smiles": "CCc1ccc(Cn2c(CNS(=O)(=O)c3ccc4c(c3)CCCC4)nc3cccnc32)cc1", "survival": "102%"},
      {"smiles": "Cc1c(C(=O)N2CCOCC2)sc(NC(=O)c2ccc3c(c2)OCO3)c1C#N", "survival": "90%"},
      {"smiles": "COc1ccc(CCNC(=O)CCc2c(C)nc3c(c(C)nn3-c3ccccc3)c2C)c(OC)c1", "survival": "53% (active)"},
      {"smiles": "COc1ccc(-c2noc(N3CCC(C(=O)N4CCN(c5ccccc5OC)CC4)CC3)n2)cc1", "survival": "61%"},
      {"smiles": "CCOc1ccc(NC(=O)C(=O)NCC(c2cccnc2)N2CCc3ccccc32)cc1", "note": "(stereo unspecified)", "survival": "44%"},
      {"smiles": "Cc1noc(/C=C/N(C)C)c1S(=O)(=O)N1CCCC(C(=O)Nc2cccc(F)c2)C1", "note": "(stereo unspecified)", "survival": "90%"},
      {"smiles": "Cc1cc(Nc2cccc(Cl)c2)nc2ccc(NC(=O)Cc3cccc(C(F)(F)F)c3)cc12", "survival": "64%"},
      {"smiles": "Cc1ccc(Cl)cc1NS(=O)(=O)c1ccc2oc(=O)c3ncn(C)c3c2c1", "survival": "124%"},
      {"smiles": "CC(C)CC(=O)Nc1nnc(S(=O)(=O)N2CCc3ccccc32)s1", "survival": "74%"},
      {"smiles": "COc1ccc(CNC(=O)C2CCN(S(=O)(=O)c3ccc4nc5c(c(C(=O)O)c4c3)CCCC5)CC2)cc1", "survival": "99%"},
      {"smiles": "CCc1ccc(NC(=O)CSc2cn(CC(=O)N3CCCC3)c3ccccc23)cc1", "survival": "97%"},
      {"smiles": "CCOc1ccc(S(=O)(=O)N(CC(=O)Nc2ccc3c(c2)OCO3)c2ccccc2)cc1", "survival": "72%"}
    ]}
  ]
}
